The record followed here is PubChem BioAssay (NCATS).

SMILES strings stand for the structures. Where “and” joins values, the source holds several entries; their conditions need not be identical. Identical values can stand only once. Records with an inconclusive call do not appear. Calls of active or inactive are those of the source. Unless noted, the call rests on the fitted dose curve.

Sequence of Glucocorticoid receptor (Homo sapiens) (P04150 whole entry, looked up): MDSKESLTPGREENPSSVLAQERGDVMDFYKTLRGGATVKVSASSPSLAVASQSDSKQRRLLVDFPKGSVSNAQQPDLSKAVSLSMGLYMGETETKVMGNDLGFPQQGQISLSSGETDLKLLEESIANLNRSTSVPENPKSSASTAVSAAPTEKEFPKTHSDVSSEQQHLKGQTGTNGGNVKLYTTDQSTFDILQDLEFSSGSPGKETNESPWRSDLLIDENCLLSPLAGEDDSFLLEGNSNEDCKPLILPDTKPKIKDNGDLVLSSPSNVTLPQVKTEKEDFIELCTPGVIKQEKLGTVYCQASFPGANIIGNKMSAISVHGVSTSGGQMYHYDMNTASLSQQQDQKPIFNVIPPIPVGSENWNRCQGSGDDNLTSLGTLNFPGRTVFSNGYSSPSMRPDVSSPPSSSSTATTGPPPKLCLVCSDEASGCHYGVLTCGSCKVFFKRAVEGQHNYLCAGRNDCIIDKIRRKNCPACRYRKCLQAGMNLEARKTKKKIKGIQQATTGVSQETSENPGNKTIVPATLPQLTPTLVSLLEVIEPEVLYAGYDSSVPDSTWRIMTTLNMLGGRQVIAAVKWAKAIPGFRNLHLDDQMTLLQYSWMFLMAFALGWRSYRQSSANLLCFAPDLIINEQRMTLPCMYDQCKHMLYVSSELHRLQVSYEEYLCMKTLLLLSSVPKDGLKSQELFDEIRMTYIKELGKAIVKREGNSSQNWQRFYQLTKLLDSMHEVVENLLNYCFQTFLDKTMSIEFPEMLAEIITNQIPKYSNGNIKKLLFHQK

The target in the first experiment is Androgen receptor (Homo sapiens) (UniProt P10275). The experiment in a line: qHTS assay for small molecule agonists of androgen receptor signaling (AID 588515; active means well fitted curve in the direction sought with a large enough effect in the signal ratio, with a control signal flat; the % refers to the signal ratio; further: on the % scale 0 is the no-effect control and ±100 the full control effect). As to conditions: AR-UAS-bla HEK293, beta-lactamase ratio, agonist 16 h; hits give high values. An outline of the steps: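 Stimulation of an AR-responsive β-lactamase reporter in GripTite HEK293 cells was measured after 16 h compound exposure at 37 °C, via CCF4 fluorescence after 2 h RT. EC50 from Hill fits, normalized to R1881 at 30 nM.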
Sequence of Androgen receptor (Homo sapiens) (P10275 whole entry, looked up): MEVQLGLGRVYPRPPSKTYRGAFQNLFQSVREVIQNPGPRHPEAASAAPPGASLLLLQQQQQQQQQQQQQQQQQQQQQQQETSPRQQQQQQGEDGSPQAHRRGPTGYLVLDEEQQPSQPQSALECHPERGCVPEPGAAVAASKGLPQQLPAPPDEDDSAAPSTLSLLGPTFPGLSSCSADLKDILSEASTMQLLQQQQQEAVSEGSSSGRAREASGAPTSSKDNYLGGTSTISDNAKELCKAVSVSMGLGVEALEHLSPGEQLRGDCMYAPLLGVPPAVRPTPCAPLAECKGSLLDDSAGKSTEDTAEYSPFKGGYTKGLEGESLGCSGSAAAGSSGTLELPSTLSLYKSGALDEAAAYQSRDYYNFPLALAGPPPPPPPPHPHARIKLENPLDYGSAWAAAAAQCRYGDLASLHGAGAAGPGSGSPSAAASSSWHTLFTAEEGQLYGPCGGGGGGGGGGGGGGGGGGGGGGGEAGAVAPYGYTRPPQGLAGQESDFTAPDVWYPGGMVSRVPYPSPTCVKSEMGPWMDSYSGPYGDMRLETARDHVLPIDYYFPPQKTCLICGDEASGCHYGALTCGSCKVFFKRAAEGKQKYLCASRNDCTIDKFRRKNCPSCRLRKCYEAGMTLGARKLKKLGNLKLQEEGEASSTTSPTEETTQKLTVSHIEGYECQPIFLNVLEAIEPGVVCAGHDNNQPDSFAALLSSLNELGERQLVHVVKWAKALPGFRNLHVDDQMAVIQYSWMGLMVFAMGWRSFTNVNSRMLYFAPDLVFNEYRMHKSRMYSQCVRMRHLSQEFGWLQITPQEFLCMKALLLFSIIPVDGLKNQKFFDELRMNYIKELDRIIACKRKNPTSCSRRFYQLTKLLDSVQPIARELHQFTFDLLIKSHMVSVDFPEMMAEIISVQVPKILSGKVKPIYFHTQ
With `CCCN(CCC)S(=O)(=O)c1ccc(C(=O)O)cc1`, the activation was -5.06% (inactive) and 5.71% (inactive).
The same measure, in the same setting: next, `NCCNc1cccc2ccccc12`: 6.42% (inactive); `CN(C)C(=O)Nc1ccc(Cl)c(Cl)c1`: 0.958% (inactive); `CCOc1ccc(NC(C)=O)cc1`: 13.2% (inactive) and 14.9% (inactive).
Still for that read-out and setting: next, `COc1ccc(C(=O)c2ccccc2)c(O)c1`: 0.242% (inactive) and -6.84% (inactive); `CCOc1ccccc1C(N)=O`: -4.07% (inactive).

The target is the same in a further experiment. The experiment in a line: qHTS assay for small molecule antagonists of androgen receptor signaling (AID 588516; active means well fitted curve in the direction sought with a large enough effect in the signal ratio, with a control signal flat, not every such curve was filed as active; the % refers to the signal ratio; further: potency means the concentration at half of the fitted maximal effect; on activity change, negative = inhibition: on the % scale 0 is the no-effect control and ±100 the full control effect). As to conditions: AR-UAS-bla HEK293, beta-lactamase ratio, antagonist mode, 16 h; series mostly up to 76.8 µM; activity change, negative = inhibition: at the top concentration. From the text: NIH Chemical Genomics Center [NCGC] U.S. Environmental Protection Agency [EPA] National Institutes of Environmental Health Sciences [NIEHS] National Toxicology Program [NTP] NCGC Assay Overview Androgen receptor (AR), located at chromosome Xq11-12, is an important member of nuclear hormone receptors. AR signaling plays a critical role in AR-dependent prostate cancer and other androgen related diseases. Considerable attention has been given in the past decades to the possibility of some of environmental chemicals which may contribute the endocrine disruption. Therefore, it is important to understand the effect of environmental chemicals in AR signaling pathway.
NCGC Assay Protocol Summary Using a beta-lactamase reporter-gene under control of the AR response element, a cell-based assay [GeneBLAzer AR-UAS-bla-GripTite assay developed by Invitrogen] was used to measure AR ligands signaling. AR-UAS-bla-GripTite HEK 293 cells were used with assay medium containing 10% dialyzed FBS, 0.1 mM NEAA and 1 mM sodium pyruvate. The assay was performed in clear bottom black Greiner 1536-well plates. Library compounds were measured for their ability to inhibit the reporter gene activity. Compounds were screened in a titration series in 1536-well format. The fluorescence intensity (405 nm excitation, 460/530 nm emission) was measured using an EnVision plate reader. Data was normalized relative to R1881 (10nM, 100%), and DMSO only wells (basal, 0%). Concentration-response titration points for each compound were fitted to the Hill equation yielding concentrations of half-maximal inhibition (IC50) and maximal response (efficacy) values. qHTS protocol for AR beta-lactamase assay in antagonist mode [Step] [Parameter] [Value] [Description] 1. Reagent; 5 uL; 2000 cells/well 2. Incubation; 37 C for 5 hrs 3. Compounds; 23 nL; 0.59 nM to 92 uM 4. Controls (Cyp Ac, AR antagonist); 23 nL, dose response, 1:3 dilutions with duplicates 5. Agonist (Stimulator); 1uL; R1881 at 10nM (final) concentration 6. Incubation; 37 C for 16 hrs 7. Detection reagent; 1 uL of CCF4-dye 8. Incubation; RT for 2 hrs 9. Detection; Fluorescence; Envision plate reader
As for `CCCN(CCC)S(=O)(=O)c1ccc(C(=O)O)cc1`, the Potency result is “inactive”.
Regarding `NCCNc1cccc2ccccc12`, the Potency is 39.8 µM (active).
For `CN(C)C(=O)Nc1ccc(Cl)c(Cl)c1`, the “activity change, negative = inhibition” value is -23.3% (inactive).
Regarding `CCOc1ccc(NC(C)=O)cc1`, the Potency entry was “inactive”.
Regarding `CCCCCCCCCCCCCC(=O)OC(C)C`, the “activity change, negative = inhibition” value is 18.4% (inactive).

The next experiment deals with Bile acid receptor (Homo sapiens) (UniProt Q96RI1). The experiment in a line: qHTS assay for small molecule antagonists of farnesoid X receptor signaling (AID 588526). Further: on the % scale 0 is the no-effect control and ±100 the full control effect. As to conditions: HEK293T FXR-UAS-bla, beta-lactamase ratio, antagonist mode; series mostly up to 76.7 µM; activity change, negative = inhibition: at the top concentration. In a few lines: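 Antagonist mode: titrated compounds tested against chenodeoxycholic acid stimulation (normalized to 50 uM CDCA and DMSO) in GeneBLAzer HEK293T cells for 16 h. Beta-lactamase read by CCF4 fluorescence; IC50 from Hill fits.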
Sequence of Bile acid receptor (Homo sapiens) (Q96RI1 whole entry, looked up): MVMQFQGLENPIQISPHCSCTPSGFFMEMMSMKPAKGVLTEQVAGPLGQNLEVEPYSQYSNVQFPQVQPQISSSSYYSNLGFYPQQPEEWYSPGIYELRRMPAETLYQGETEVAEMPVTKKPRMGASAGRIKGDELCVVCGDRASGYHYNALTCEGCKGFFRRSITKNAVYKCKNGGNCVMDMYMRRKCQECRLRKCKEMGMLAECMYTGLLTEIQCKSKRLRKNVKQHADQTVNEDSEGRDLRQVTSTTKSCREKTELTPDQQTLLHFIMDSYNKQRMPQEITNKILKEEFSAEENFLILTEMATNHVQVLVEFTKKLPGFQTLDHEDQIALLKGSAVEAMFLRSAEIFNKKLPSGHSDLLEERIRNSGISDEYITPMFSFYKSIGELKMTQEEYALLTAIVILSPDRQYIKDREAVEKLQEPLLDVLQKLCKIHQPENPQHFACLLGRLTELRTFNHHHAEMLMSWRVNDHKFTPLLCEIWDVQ
As for `CCCN(CCC)S(=O)(=O)c1ccc(C(=O)O)cc1`, the result was inactive.
As for `CCCCOC(=O)CC(CC(=O)OCCCC)(OC(C)=O)C(=O)OCCCC`, the “activity change, negative = inhibition” value was -9.4% (inactive).
For the molecule `CCCCC(CC)COC(=O)c1ccc(N(C)C)cc1` (configuration not stated), the “activity change, negative = inhibition” value is -14.4% (inactive).
Regarding `CCOc1ccc(NC(C)=O)cc1`, the outcome was inactive.
As to `COc1cc([C@H]2Oc3cc([C@H]4Oc5cc(O)cc(O)c5C(=O)[C@@H]4O)ccc3O[C@@H]2CO)ccc1O`, the “activity change, negative = inhibition” value is -24.2% (inactive).
With `COc1ccc(C(=O)c2ccccc2)c(O)c1`, the result was inactive.
In the case of `O=C(O)c1ccc(S(=O)(=O)N(Cl)Cl)cc1`, the “activity change, negative = inhibition” value was -5.32% (inactive).
On the same count and under the same terms, with `CCOc1ccccc1C(N)=O` the figure was -2.78% (inactive).

The target of a further experiment is Glucocorticoid receptor (Homo sapiens) (UniProt P04150). In words: qHTS assay for small molecule agonists of glucocorticoid receptor signaling (AID 588532; active means well fitted curve in the direction sought with a large enough effect in the signal ratio, with a control signal flat; the % refers to the signal ratio;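 further: 100% = dexamethasone at 0.1 µM and 0% = DMSO only wells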). As to conditions: HeLa MMTV-bla, beta-lactamase ratio, agonist, 18 h; hits give high values; percent of dexamethasone control, DMSO zero. In a few lines:
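HeLa GRE-bla reporter cells; 18 h compound exposure at 37 C; 2 h CCF4 loading at room temperature; fluorescence at 460 and 530 nm; EC50 by Hill equation.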
Consider `NC(=O)c1ccccc1O`, for which the activation was 9.52% (inactive).
On the same count and under the same terms, next, `Oc1ccc(Cl)cc1Cc1cc(Cl)ccc1O`: -2.26% (inactive) and 2.38% (inactive); `CCCN(CCC)S(=O)(=O)c1ccc(C(=O)O)cc1`: 0.219% (inactive) and 1.81% (inactive); `C=C[C@@]1(C)CC(=O)[C@]2(O)[C@@]3(C)[C@@H](O)CCC(C)(C)[C@@H]3[C@H](O)[C@H](OC(C)=O)[C@@]2(C)O1`: 3.9% (inactive).
On the same count and under the same terms, with `COc1ccc(C(Cl)=C(c2ccc(OC)cc2)c2ccc(OC)cc2)cc1` the figure was 2.85% (inactive).
With `CCCCCCCCCCCCCCCCO`, the activation is -8.72% (inactive).
The same measure, in the same setting: with `Oc1c(Cl)cc(Cl)c(Cl)c1Cc1c(O)c(Cl)cc(Cl)c1Cl` the figure was -7.2% (inactive) and -4.02% (inactive).
Still for that read-out and setting: with `NCCNc1cccc2ccccc12` the figure was 3.88% (inactive) and -4.01% (inactive).
Still for that read-out and setting: next, `OC[C@H]1O[C@@H]2O[C@H]3[C@H](O)[C@@H](O)[C@@H](O[C@H]4[C@H](O)[C@@H](O)[C@@H](O[C@H]5[C@H](O)[C@@H](O)[C@@H](O[C@H]6[C@H](O)[C@@H](O)[C@@H](O[C@H]7[C@H](O)[C@@H](O)[C@@H](O[C@H]8[C@H](O)[C@@H](O)[C@@H](O[C@H]1[C@H](O)[C@H]2O)O[C@@H]8CO)O[C@@H]7CO)O[C@@H]6CO)O[C@@H]5CO)O[C@@H]4CO)O[C@@H]3CO`: -6.02% (inactive); `CCCCC(CC)COC(=O)c1ccc(N(C)C)cc1` (configuration not stated): -4.68% (inactive).
As to `CN(C)C(=O)Nc1ccc(Cl)c(Cl)c1`, the activation is -4.05% (inactive).
On the same count and under the same terms, with `CCOc1ccc(NC(C)=O)cc1` the figure was 0.725% (inactive).
As for `COc1cc([C@H]2Oc3cc([C@H]4Oc5cc(O)cc(O)c5C(=O)[C@@H]4O)ccc3O[C@@H]2CO)ccc1O`, the activation is -3.21% (inactive).
In the case of `COc1ccc(C(=O)c2ccccc2)c(O)c1`, the activation is 4.95% (inactive) and -5.72% (inactive).
Consider `C#C[C@]1(O)CC[C@H]2[C@@H]3CCC4=Cc5oncc5C[C@]4(C)[C@H]3CC[C@@]21C`, for which the activation was -5.91% (inactive).
The same measure, in the same setting: next, `CCCCCCCCCCCCCC(=O)OC(C)C`: 5.08% (inactive); `CC(C)(C)CC(C)(C)c1ccc(O)c(-n2nc3ccccc3n2)c1`: -3.64% (inactive); `CCOc1ccccc1C(N)=O`: -1.86% (inactive).
